Results reported in ChEMBL document CHEMBL4513152, “CO-ADD screening of Yantai University (China) compounds”.
Results with a measured potency or affinity are listed apart.

Legend:
[1] = test system: Staphylococcus aureus; conditions: Concentration 32 ug.mL-1; ASSAY_TEST Inhibition of Bacterial Growth; detection method Absorption (OD600); MEDIA CAMHB; plate type 384well; NBS; CORNING #3640; time 18 hr
[2] = test system: Escherichia coli; conditions: Concentration 32 ug.mL-1; ASSAY_TEST Inhibition of Bacterial Growth; detection method Absorption (OD600); MEDIA CAMHB; plate type 384well; NBS; CORNING #3640; time 18 hr

Row | SMILES | Inhibition [1] [%] | Inhibition [2] [%]
1 | CC(=O)O[C@H]1C[C@@]2(C)C(CC(=O)C3[C@@]4(C)CC[C@@H](OC(=O)CCCCCO[N+](=O)[O-])[C@@H](C)C4CC[C@@]32C)/C1=C(\CCC=C(C)C)C(=O)OCc1ccccc1 (stereo partly specified) | 5.71 | -2.8
2 | CC(=O)O[C@H]1C[C@@]2(C)C(C[C@@H](O)C3[C@@]4(C)CC[C@@H](OC(=O)CCC(=O)Oc5ccc(CCO[N+](=O)[O-])cc5)[C@@H](C)C4CC[C@@]32C)/C1=C(\CCC=C(C)C)C(=O)OCc1ccccc1 (stereo partly specified) | -9.31 | -12.6
3 | CC(=O)O[C@H]1C[C@@]2(C)C(C[C@@H](O)C3[C@@]4(C)CC[C@@H](OC(=O)CO[N+](=O)[O-])[C@@H](C)C4CC[C@@]32C)/C1=C(\CCC=C(C)C)C(=O)OCc1ccccc1 (stereo partly specified) | 5.41 | 4.14
4 | CC(=O)O[C@H]1C[C@@]2(C)C(C[C@@H](O)C3[C@@]4(C)CC[C@@H](OC(=O)CCCCO[N+](=O)[O-])[C@@H](C)C4CC[C@@]32C)/C1=C(\CCC=C(C)C)C(=O)OCc1ccccc1 (stereo partly specified) | 9.5 | -4.08
5 | CC(=O)O[C@H]1C[C@@]2(C)C(C[C@@H](O)C3[C@@]4(C)CC[C@@H](OC(=O)CCCCCO[N+](=O)[O-])[C@@H](C)C4CC[C@@]32C)/C1=C(\CCC=C(C)C)C(=O)OCc1ccccc1 (stereo partly specified) | 6.22 | -6.82
6 | CC(=O)O[C@H]1C[C@@]2(C)C(C[C@@H](O)C3[C@@]4(C)CC[C@@H](O)[C@@H](C)C4CC[C@@]32C)/C1=C(\CCC=C(C)C)C(=O)Oc1ccc(CCO[N+](=O)[O-])cc1 (stereo partly specified) | 23.19 | -3.14
7 | CC(=O)O[C@H]1C[C@@]2(C)C(C[C@@H](O)C3[C@@]4(C)CC[C@@H](OC(=O)C(C)N)[C@@H](C)C4CC[C@@]32C)/C1=C(\CCC=C(C)C)C(=O)OCc1ccccc1 (stereo partly specified) | 32.79 | -12.12
8 | CC(=O)O[C@H]1C[C@@]2(C)C(C[C@@H](O)C3[C@@]4(C)CC[C@@H](OC(=O)CCC(=O)OCCc5ccc(OCCO[N+](=O)[O-])cc5)[C@@H](C)C4CC[C@@]32C)/C1=C(\CCC=C(C)C)C(=O)OCc1ccccc1 (stereo partly specified) | -0.26 | -8.83
9 | CC(=O)O[C@H]1C[C@@]2(C)C(C[C@@H](O)C3[C@@]4(C)CC[C@@H](OC(=O)c5ccccc5C(=O)Oc5ccc(CCO[N+](=O)[O-])cc5)[C@@H](C)C4CC[C@@]32C)/C1=C(\CCC=C(C)C)C(=O)OCc1ccccc1 (stereo partly specified) | -1.26 | -6.53
10 | CC(=O)O[C@H]1C[C@@]2(C)C(C[C@@H](O)C3[C@@]4(C)CC[C@@H](OC(=O)CCC(=O)O)[C@@H](C)C4CC[C@@]32C)/C1=C(\CCC=C(C)C)C(=O)OCc1ccccc1 (stereo partly specified) | 44.88 | 10.14
11 | CC(=O)O[C@H]1C[C@@]2(C)C(C[C@@H](O)C3[C@@]4(C)CC[C@@H](OC(=O)C(N)C(C)C)[C@@H](C)C4CC[C@@]32C)/C1=C(\CCC=C(C)C)C(=O)OCc1ccccc1 (stereo partly specified) | -9.9 | -10.45
12 | CC(=O)O[C@H]1C[C@@]2(C)C(C[C@@H](O)C3[C@@]4(C)CC[C@@H](O)[C@@H](C)C4CC[C@@]32C)/C1=C(\CCC=C(C)C)C(=O)OCc1ccccc1 (stereo partly specified) | 36.65 | -11.95
13 | CC(=O)O[C@H]1C[C@@]2(C)C(C[C@@H](O)C3[C@@]4(C)CC[C@@H](OC(=O)c5ccccc5C(=O)Nc5ccc(N)cc5)[C@@H](C)C4CC[C@@]32C)/C1=C(\CCC=C(C)C)C(=O)OCc1ccccc1 (stereo partly specified) | 7.06 | 1.09
